# Assay results published in PubChem BioAssay (NCATS).
# Records with an inconclusive call do not appear. Unmarked numbers belong to inactive results. Calls come from the whole dose curve; as a rule, active = well fitted inhibition curve with a large enough effect; inconclusive = small, poorly fitted or top-dose-only effect; inactive = no such curve, though single readings can be large or run the other way. *1 amine or outer side, *2 acyl side, *3 side chain or, on linkers, in order; H or OH if unused. Where a SMILES comes first, the peptide text is derived from it. Bridges are numbered along the chain shown (N, C = ends). [ ]: non-standard residue; d: D form. The star is where a group is joined. ξ: configuration not given here. X10 = NC1=NCCC(C(N[*:1])C(=O)[*:2])N1; ΔAla(3-NHCONH2) = NC(=O)NC=C(N)C(=O)O; ξβ3hOrn = NCCCC(N)CC(=O)*; Dap = NC[CH](N)C(=O)O
# Experiment: Primary qHTS for inhibitors of La Crosse Virus (LACV) - induced cell death in SH-SY5Y cells (AID 1508616);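 note: top concentration of the series differs between compounds; 0% = infected DMSO wells and 100% = uninfected DMSO wells; higher means more rescue of cells from virus-induced death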
# Details: SH-SY5Y LACV cytopathicity rescue, ATP luminescence, 6 d; series mostly up to 4.29 µM; activity change: at the top concentration
# Source text: Assay Provider: Karin Peterson Ph.D.
# National Institute of Allergy and Infection Diseases, National Institute of Health
# La Crosse Virus (LACV) is a California serogroup mosquito-borne arbovirus, family Peribunyaviridae, which is an endemic pathogen in North America and can induce a rare, life-threatening neurological disease in children. LACV was first isolated in the early 1960s, from a summer "rural encephalitis" case in La Crosse, Wisconsin, USA. Since then, LACV encephalitis cases have been found in more than twenty states, with most cases in the Mississippi and Ohio River basins. The life cycle of LACV is maintained between the vector, the eastern tree-hole mosquito Aedes triseriatus, and vertebrate hosts including eastern gray squirrels (Sciurus carolinensis) and chipmunks (Tamiasstriatus grinseus). […] Most LACV infections in humans are asymptomatic or induce mild clinical symptoms of fever, headache, lethargy and vomiting. However, in some cases LACV can cause severe neuroinvasive disease, including encephalitis, meningitis, and meningoencephalitis, requiring hospitalization. To date, there is neither a licensed vaccine nor a Food and Drug Administration (FDA) approved antiviral therapy available to prevent or treat LACV encephalitis. The primary treatment for viral encephalitis is palliative care due to the lack of therapeutics. In the current study, we conducted a screen of 4,096 FDA approved and bioactive small molecules against LACV, by screening for rescue of LACV-induced cell death in SH-SY5Y cells.
# LACV-induced cytopathicity assay
# SEQUENCE No. (1,2, 3, etc.); […] (e.g., Cells, Incubation, Reagent, etc.); VALUE and DESCRIPTION.
# 1. Reagent; 2 uL; Cell solution.
# 3. Compounds; 23nL; Compound library
# 4. Reagent; 12 uL; LACV virus
# 6. Reagent; 24 uL; ATPLite (PerkinElmer)
# 7. Time; 5 min; Room temperature
# 8. Detection; Luminescence; View
# NOTES (numbers refer to sequence above)
# 1. Seed 6000 SH-SY5Y cells (ATCC CRL-2266) in 2 microL/well media (DMEM/F12 10% FBS, 1x L-Glutamine, 1x Pyruvate, 1x NEAA, 1x Pen/Strep) in 384-well assay plates (tissue culture treated, white, solid bottom).
# 2. Incubate at 37 degrees C with 5% CO2 for 24 hr.
# 3. Dispense 23 nL/well compounds in DMSO via pin transfer.
# 4. Dispense 12 microL/well of LACV (LACV/human/1978) in media at 0.01 MOI.
# 5. Incubate at for 6 days at 37C 5% CO2
# 6. Dispense 24 microL/well of ATPLite 1step Luminescence assay system (PerkinElmer).
# 7. Incubate for 5 min at room temperature.
# 8. Read luminescence signal (Viewlux plate reader, PerkinElmer). Data was normalized with DMSO control wells containing LACV as 0%, and DMSO control wells without virus as 100%.
row,SMILES,activity change
1,c1ccc2c(c1)CCc1ccccc1N2,24%
2,CC(=O)Oc1ccc(C2(c3ccc(OC(C)=O)cc3)Oc3ccccc3NC2=O)cc1,-28.8%
3,CCOC(=O)C(=O)c1csc(NC=O)n1,13.7%
4,O=C1CC[C@H](C(=O)N2CCCCC2)N1,14.9%
5,OCc1cccnc1,-19.6%
6,Cc1nc2n(c(=O)c1CCN1CCC(C(=O)c3ccc(F)cc3)CC1)CCS2,5.07%
7,CN(C)CCN(Cc1ccsc1)c1ccccn1,-5.74%
8,Cc1cc(OCCOCC[N+](C)(C)Cc2ccccc2)ccc1C(C)(C)CC(C)(C)C,1.49%
9,O=C(O)Cn1c(=O)n(Cc2ccc(Br)cc2F)c(=O)c2ccc(Cl)cc21,0.0924%
10,O=C(O)CCC(=O)OC[C@@H](NC(=O)C(Cl)Cl)[C@H](O)c1ccc([N+](=O)[O-])cc1,-0.966%
11,Cc1cc2nc3ccc(=[N+](C)C)cc-3sc2cc1N,1.92%
12,CN(C)c1cc2c(Nc3ccc4c(cnn4Cc4ccccc4)c3)ncnc2cn1,88.6% [at 9.63 µM]
13,C[N+]1(C)CCC(OC(=O)C(O)(c2ccccc2)C2CCCC2)C1 (stereo not given),1.02%
14,CN1CC(=O)N2[C@H](c3ccc4c(c3)OCO4)c3[nH]c4ccccc4c3C[C@@H]2C1=O,28.1%
15,CCOC(=O)c1ccc(NC(=O)CN2CCCCC2)cc1,4.81%
16,CC(CCc1ccc2c(c1)OCO2)NN (stereo not given),-9.66%
17,CCOC(=O)c1cc(=O)c2c(OCC(COc3cccc4oc(C(=O)OCC)cc(=O)c34)OC(=O)[C@@H](N)CCCCN)cccc2o1,-7.64%
18,c1ccc(C(O[C@H]2CCCN(CCc3ccc4c(c3)OCO4)C2)c2ccccc2)cc1,-29.8%
19,CCS(=O)(=O)c1ccc(OC)c(C(=O)OC)c1,22.2%
20,CC(=O)[C@H]1CC[C@H]2[C@@H]3C=CC4=CC(=O)CC[C@@]4(C)[C@@H]3CC[C@]12C,36.2%

row,SMILES,activity change
1,CCOC(=O)C1=C(C)NC(C)=C(C(=O)OCC)C1c1ccccc1/C=C/C(=O)OC(C)(C)C,3.23%
2,Cc1ccc2c(Cl)cc(Cl)c(O)c2n1,-7.24%
3,CCCc1c2oc(C(=O)O)cc(=O)c2cc2c(=O)cc(C(=O)O)n(CC)c12,10%
4,CCN1CCN(C(=O)N[C@@H](C(=O)N[C@@H]2C(=O)N3[C@@H]2SC(C)(C)[C@H]3C(=O)O)c2ccccc2)C(=O)C1=O,-4.62%
5,C[C@@H](C1=C(CCN(C)C)Cc2ccccc21)c1ccccn1,-0.328%
6,N=C(N)c1ccc(OCCCOc2ccc(C(=N)N)cc2)cc1,3.42%
7,Cn1cc(S(C)=O)c(=O)c2ccc(F)cc21 (stereo not given),0.854%
8,CC(C)NCCCC1(C(N)=O)c2ccccc2-c2ccccc21,3.2%
9,NC(N)=NCCCCN=C(N)N,-10.5% [at 9.63 µM]
10,NC(=O)NC1N=C([O][Al])NC1=O (stereo not given),-8.65%
11,CC(C)C(=O)Nc1cccc(C(F)(F)F)c1,1.2%
12,CC(=O)N1CCN(c2ccc(O)cc2)CC1,-1.2%
13,CC1CN(c2cc3c(cc2F)c(=O)c(C(=O)O)cn3-c2ccc(F)cc2F)CCN1 (stereo not given),-2.85% [at 0.431 µM]
14,CCOC(=O)OCC/C(SC(=O)OCC)=C(\C)N(C=O)Cc1cnc(C)nc1N,-2.25%
15,NCCCC(N)CC(=O)NCC1NC(=O)C(CO)NC(=O)C(N)CNC(=O)C(C2CCN=C(N)N2)NC(=O)C(=CNC(N)=O)NC1=O (stereo not drawn) (H-[Dap]S[Dap](ξβ3hOrn)[ΔAla(3-NHCONH2)][X10]; lactam 1-C; configuration not given here),8.73% [at 0.0343 µM]
16,CC(C)(C)C(O)/C=C/c1ccc2c(c1)OCO2 (stereo not given),-7.12%
17,CC(=O)N(CC(O)CO)c1c(I)c(C(=O)NCCO)c(I)c(C(=O)NCC(O)CO)c1I (stereo not given),10.1%
18,COC(=O)CCCCC(CCSS/C(CCO)=C(\C)N(C=O)Cc1cnc(C)nc1N)SC(C)=O (stereo not given),-5.63%
19,CCCCNc1ccc(C(=O)OCCN(CC)CC)cc1,-8.19%
20,NCC(=O)O,23.3% [at 1.78 µM]
